NPC1 promoter act – activators of NPC1 promoter | Potency, µM (top dose mostly 9.22 µM), for inactives: at the top dose activation, hits mostly activators | actives 2.4% (n = 320,000) | Huh7 NPC1 promoter luciferase reporter, 24 h; further: % of control where 0% means no effect; nearly all actives have a fitted effect of over 60% in size
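In 1536-well qHTS, Huh7 cells harboring an NPC1 promoter–luciferase construct received compound for 24 h; activation was quantified by luminescence following luciferase reagent addition.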
FLuc counter – firefly luciferase modulation, counter-screen for miR-21 project; purified FLuc, Km substrates, luminescence inhibition; Potency, µM (titrated, usually from 57.5 µM), for the others: at the highest dose activity change, negative = inhibition, actives largely listed as inhibitors; actives 6.9% (n = 360,000); AID 588342;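 further: plate controls were vehicle for no effect and reference inhibitor for full effect; nearly all actives have a fitted effect of over 55% in size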
Target sequence (P08659 whole entry, looked up): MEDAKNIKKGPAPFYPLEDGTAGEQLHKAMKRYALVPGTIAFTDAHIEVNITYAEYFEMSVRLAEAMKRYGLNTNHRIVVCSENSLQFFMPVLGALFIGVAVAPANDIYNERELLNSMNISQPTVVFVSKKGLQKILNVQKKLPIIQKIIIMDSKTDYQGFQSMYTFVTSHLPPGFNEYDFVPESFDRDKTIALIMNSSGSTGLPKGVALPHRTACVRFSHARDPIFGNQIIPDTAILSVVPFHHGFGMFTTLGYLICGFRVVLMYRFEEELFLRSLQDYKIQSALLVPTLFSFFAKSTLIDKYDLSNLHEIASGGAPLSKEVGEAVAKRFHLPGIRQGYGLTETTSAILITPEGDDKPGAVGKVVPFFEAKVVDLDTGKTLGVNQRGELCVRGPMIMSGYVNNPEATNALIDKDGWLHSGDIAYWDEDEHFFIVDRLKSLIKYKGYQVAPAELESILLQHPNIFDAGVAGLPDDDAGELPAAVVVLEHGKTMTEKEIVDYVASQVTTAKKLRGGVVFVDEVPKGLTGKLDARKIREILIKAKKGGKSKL
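Biochemical qHTS of compounds, final roughly 60 µM downward over six points, against 10 nM purified firefly luciferase using Km concentrations of substrates (10 uM D-luciferin, 10 uM ATP) in Tris acetate pH 7.5 buffer; luminescence output.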
Rab9 prom act – activates the Rab9 promoter | actives 2.8% (n = 320,000) | Potency, µM (titrated, usually from 9.22 µM), for the others: at the top dose activation, negative = inhibition, most hits filed as activators | Huh7 Rab9 promoter-luciferase reporter, luminescence, 24 h; further: % of control where 0% means no effect; nearly all actives have a fitted effect of over 60% in size
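Cells were plated at 1500 per well in reduced-serum medium with 10% FBS and left 2 h. Compound in DMSO was then added for 24 h at 37 °C. Reporter signal was read by luminescence after 10 min with luciferase detection reagent.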
SMN2 splice up – increases expression of the SMN2 splice variant | AID 1458 | actives 2.8% (n = 210,000) | HEK293 SMN2-luciferase splicing reporter, luminescence, 30-36 h | Potency, µM (doses to about 46.1 µM), without a hit: at the top dose activity change, positive = activation, actives largely listed as activators; further: % of control where 0% means no effect; nearly all actives have a fitted effect of over 55% in size
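qHTS luciferase splicing reporter: luminescence rises when SMN2 exon 7 is included in transfected HEK293 cells. Compound exposure lasted 30-36 h at 37C, with 4.5 mM final sodium butyrate as control, followed by a ONE-Glo read.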
ELG1 genotoxic – induces genotoxicity in HEK293T cells with luciferase-tagged ELG1; HEK293T ELG1-luciferase reporter, luminescence, 16 h; Potency, µM (series often up to 46 µM), for inactives: at the top dose activity change, positive = activation, actives largely listed as activators; actives 1.3% (n = 330,000); further: % of control where 0% means no effect; nearly all actives have a fitted effect of over 60% in size
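Genotoxic stress is detected as increased luminescence from luciferase-tagged ELG1 in HEK293T cells, measured with ONE-Glo after a 16 hr treatment at 37 °C.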
An asterisk follows results filed as active; ? = inconclusive; / = not tested or not shown; [ ] = dose if it differs, or a comment. This is a sample that favours compounds with a hit; in the whole collection about 7.4% have one here. The call rests on the fitted dose curve; in most records, active means well fitted curve in the direction sought with a large enough effect; inconclusive means small, poorly fitted or top-dose-only effect, or another doubt; inactive means no such curve, though single readings can be large; an effect the other way counts as inactive or inconclusive. Potency means the concentration at half of the fitted maximal effect.

SMILES	NPC1 promoter act	FLuc counter	Rab9 prom act	SMN2 splice up	ELG1 genotoxic
COc1ccc(-c2nn(-c3ccccc3)cc2C(N)=O)cc1OC	9%	17µM*	2%	/	2%
Cc1[nH]n(-c2ccccc2)c(=O)c1/C=N/NC(=O)c1cccc([N+](=O)[O-])c1	-20%	8.5µM*	-14%	-70%	-5%
CC(=O)Nc1c(O)nc(SCC(=O)Nc2ccc(C(C)=O)cc2)[nH]c1=O	?	?	?	?	9.2µM*
CCCNC(=O)C1CCC(Cn2c(=O)c3sccc3n(CC(=O)N3CCC(C)CC3)c2=O)CC1 (stereo not given)	/	0%	/	/	/
COc1cc2c(cc1OC)n(Cc1ccc([N+](=O)[O-])cc1)c(=O)n1nc(-c3ccccc3)nc21	/	1%	/	/	/
CC1(C)CC(=O)c2sc(NC(=O)C(C)(C)C)nc2C1	?	?	2.8µM*	/	?
COc1c(OC(C)=O)ccc(/C=C/c2ccc3cccc(OC)c3n2)c1[N+](=O)[O-]	22%	12µM*	21%	23%	6%
COC(=O)c1c(C)[nH]c(C(=O)CC#N)c1C	-2%	-7%	4%	?	7%
Cc1cccc(NC(=O)CN2C(=O)CSc3ccc(S(=O)(=O)N4CCCC4)cc32)c1C	/	6%	/	/	/
COc1ccc(/C=C(\NC(=O)c2ccc(OC)cc2)C(=O)Nc2cccc(C(=O)O)c2)cc1	-1%	-2%	4%	/	4%
CCN(CC)c1ccc(/C=N/NC(=O)c2ccc3c(c2)OCCO3)cc1	15%	7.6µM*	0%	/	4%
COc1ccc(Cc2nc(-c3ccccn3)no2)cc1	3.5µM*	?	?	?	18%
O=C(O)Cc1c[nH]c2ccc(F)cc12	/	/	/	-9%[9.22 µM]	/
C/C=C/C=C/C(=O)N1CC2(CC(c3cccc(NC(=O)CCCCC)c3)=NO2)C[C@H]1C(N)=O (stereo not given in full)	-3%	-17%	-1%	/	-3%
Cc1cccc(C2=N/C(=C\c3cccs3)C(=O)O2)c1	-1%	2.1µM*	2%	1%	3%
CCCCC(CC)CNCC(CC)CCCC (stereo not given)	/	/	/	-5%	/
CC(=O)c1ccc(NC(=O)C2CCC(CNS(=O)(=O)c3ccc4c(c3)CCCC(=O)N4)CC2)cc1 (stereo not given)	/	2%	/	/	/
CC(C)(C)c1ccc(-c2nc(N)nc(N)n2)cc1	?	2.1µM*	?	/	?
O=c1c2ccccc2nc(-c2ccco2)n1Cc1ccccc1	/	13µM*	/	?	/
CCOC(=O)c1cc(-c2cc3ccccc3o2)n[nH]1	10%	19µM*	0%	18%	1%
COc1ccc(C(=O)/C=C/c2ccccc2C(F)(F)F)cc1	15%	12µM*	1%	-9%	-1%
Cc1nnc(SCc2ccc(C(=O)Nc3cc(Cl)ccc3C)cc2)s1	-1%	15µM*	-6%	-29%	0%
COc1ccccc1NC(=O)c1c[nH]c2ccccc12	?	21µM*	26%	/	?
CSCCC(=O)N1CCC(n2nccc2NC(=O)c2ccc3c(c2)OCO3)CC1	2.8µM*	12µM*	4µM*	/	?
O=C1CCC=C1C(O)CCc1ccccc1 (stereo not given)	/	/	/	6%	/
SMILES	NPC1 promoter act	FLuc counter	Rab9 prom act	SMN2 splice up	ELG1 genotoxic
Cc1cc(=O)[nH]c2cc3oc4ccccc4c3cc12	/	/	/	-14%[9.22 µM]	/
CC(C)=CC1C(CO)C1(C)C (stereo not given)	/	/	/	6%	/
COc1ccc(/C=N/NC(=O)c2ccc(-n3cnnn3)cc2)cc1	0%	11µM*	-4%	/	-1%
CCc1cccc(NC(=O)C2CCCN(c3ncnc4onc(-c5ccc(F)cc5)c34)C2)c1 (stereo not given)	/	0%	/	/	/
COc1ccccc1OCC(=O)Nc1ccccn1	?	3.4µM*	3.2µM*	/	2.1µM*
COc1cc(C)ccc1OCCCOc1ccccc1Cl	2.8µM*	6.7µM*	3.5µM*	13µM*	?
COC(=O)c1ccccc1N=Nc1c(N)n[nH]c1N	5%	-14%	7%	/	-5%
COc1ccc(OCC(=O)N/N=C2\CCc3ccccc32)cc1	2%	19µM*	7%	-5%	?
CCC(C)(C)C(=O)O[C@@H]1C[C@H](C)C=C2C=C[C@H](C)[C@@H](CC[C@H]3C[C@@H](O)CC(=O)O3)[C@H]21	/	/	/	-16%[20.6 µM]	/
CCN(CC)c1ccc(NC(=O)COC(=O)c2ccc3ccccc3n2)cc1	11%	24µM*	-4%	23%	1%
CCNC(=O)c1cnc2sc(N3CCC(C)CC3)nn2c1=O	/	-6%	/	/	/
COC(=O)c1ccc(NC(=O)CCc2c(C)nn(-c3ccc(N4CCOCC4)nn3)c2C)cc1	/	19µM*	/	/	/
Cc1cc(NC(=O)c2ccc3nc(-c4ccccc4)c(-c4ccccc4)nc3c2)no1	-7%	0%	-8%	19%	11%
Cc1c(Cl)cccc1NC(=O)Cn1cc(C(=O)C2CCCCC2)c2ccccc21	/	-1%	/	-41%	/
N#C/C(=C\c1cccc(O)c1)c1nc2ccccc2o1	-2%	8.5µM*	-10%	/	11%
CSc1ncc2c(=O)[nH]c(-c3ccccc3)nc2n1	-2%	?	0%[1.84 µM]	/	4%
COc1c(Cl)cc(C(=O)Nc2ccccc2-c2ccccc2)cc1Cl	-5%	3%	2%	-9%	-3%
Nc1nc(CCl)nc(Nc2ccccc2)n1	-36%	?	-48%	/	-11%
CC1CCN(c2nc(-c3ccncc3)nc3ccccc23)CC1	-3%	2%	-3%	0%	-6%
CCn1nc(C(=O)OCC(=O)c2ccc(F)cc2)c2ccccc2c1=O	-1%	-20%	-2%	-7%	-5%
CC(=O)c1c(C)[nH]c(C(=O)Nc2ccc3c(c2)OCCO3)c1C	1.8µM*	4.8µM*	1.3µM*	5.6µM*	?
COc1cccc(/C=C/C(=O)Nc2cccc(C(C)=O)c2)c1OC	3.2µM*	3µM*	2.8µM*	18µM*	2%
CN1CCC(=NOc2ccc([N+](=O)[O-])cc2)CC1	1.8µM*	?	1.6µM*	/	?
COc1ccccc1NC(=O)Nc1ccc2c(c1)CCC2	2.5µM*	3µM*	2.5µM*	/	13µM*
CCOC(=O)c1csc(Nc2nc3ccc(F)cc3s2)n1	14%	-16%	23%	-21%	1%
SMILES	NPC1 promoter act	FLuc counter	Rab9 prom act	SMN2 splice up	ELG1 genotoxic
COc1ccc(C(=O)N2CCC[C@@]3(CCN(c4ccccc4)C3)C2)cc1	/	/	/	-46%	/
Cc1ccc2c(COC(=O)c3c(C)noc3C)cc(=O)oc2c1	-22%	?	5%	-25%	3%
Nc1ccccc1C(=O)Nc1cccc2ccccc12	3.2µM*	19µM*	2.8µM*	/	?
O=C(Nc1cnccn1)Nc1ccc(Cl)cc1Cl	22%	-6%	?	/	6%
Cc1ccc(-c2ocnc2C(=O)Nc2nc(C)cs2)cc1	?	?	27%	/	13%
Cc1ccc2nc(C3CCCN(C(=O)NCc4ccccc4)C3)[nH]c2c1 (stereo not given)	1%	?	5%	/	14%
O=C(O)c1ccc(N=Nc2c(-c3ccccc3)[nH]oc2=O)cc1	?	11µM*	?	/	17%
